Measured values taken from PubChem BioAssay (Tox21).
Inconclusive results are not listed. Activity calls are given as the source filed them. Unless noted, calls come from the whole dose curve; as a rule, active = well fitted curve in the direction sought with a large enough effect in the repeat runs; inconclusive = weak or mixed curves; inactive = no such curve, though single readings can be large; an effect the other way counts as inactive or inconclusive.

Columns and labels:
[1] = qHTS assay to identify small molecule agonists of the peroxisome proliferator-activated receptor delta (PPARd) signaling pathway - cell viability counter screen (AID 743211); note: % is set by controls: 0 for no effect and ±100 for the full control effect; nearly all actives have a fitted effect of over 55% in size
Method in brief: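 PPARd-bla HEK293H cells (3000/well) were pre-incubated 5 h at 37 C, then exposed to compound for 17 h at 37 C. After 2 h with LiveBLAzer substrate, CellTiter-Glo was added to the same wells; luminescence read after 30 min at room temperature.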

[2] = biological target: Peroxisome proliferator-activated receptor delta (Homo sapiens) (UniProt Q03181); test: qHTS assay to identify small molecule agonists of the peroxisome proliferator-activated receptor delta (PPARd) signaling pathway (AID 743212; calls by dose curve; note: % is set by controls: 0 for no effect and ±100 for the full control effect)
Chain of Peroxisome proliferator-activated receptor delta (Homo sapiens) (Q03181 whole entry, looked up): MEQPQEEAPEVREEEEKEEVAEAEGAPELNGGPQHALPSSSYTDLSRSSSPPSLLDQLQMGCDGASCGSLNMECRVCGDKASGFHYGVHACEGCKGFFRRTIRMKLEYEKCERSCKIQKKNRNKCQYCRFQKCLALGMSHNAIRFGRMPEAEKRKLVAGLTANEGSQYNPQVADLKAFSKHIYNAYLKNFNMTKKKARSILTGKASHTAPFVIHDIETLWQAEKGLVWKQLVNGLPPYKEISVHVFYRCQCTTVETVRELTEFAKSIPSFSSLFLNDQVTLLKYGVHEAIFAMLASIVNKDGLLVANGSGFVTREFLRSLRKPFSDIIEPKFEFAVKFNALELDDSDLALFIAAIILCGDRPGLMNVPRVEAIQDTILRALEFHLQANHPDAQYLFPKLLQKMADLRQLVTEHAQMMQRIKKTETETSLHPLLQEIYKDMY
Method in brief: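 Quantitative high-throughput agonist screen in a HEK293H beta-lactamase reporter line under UAS control. Compounds in DMSO, at 37 C. Fluorescence read after 2 h with FRET substrate at room temperature.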

[3] = qHTS assay to identify small molecule antagonists of the peroxisome proliferator-activated receptor delta (PPARd) signaling pathway - cell viability counter screen (AID 743213); note: % is set by controls: 0 for no effect and ±100 for the full control effect; nearly all actives have a fitted effect of over 50% in size
Method in brief: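 PPARd-bla HEK293H cells (3000/well) got compound plus 300 nM L165041 agonist for 17 h at 37 C. Viability in the same wells came from CellTiter-Glo luminescence after 30 min at room temperature.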

[4] = qHTS assay to identify small molecule agonists of the farnesoid-X-receptor (FXR) signaling pathway - cell viability counter screen (AID 743218); note: % is set by controls: 0 for no effect and ±100 for the full control effect; nearly all actives have a fitted effect of over 45% in size
Method in brief: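 In GeneBLAzer FXR-UAS-bla HEK 293T cells, compounds act for 16 h at 37 C. Cell viability is then scored in the reporter wells by CellTiter-Glo, 30 min at RT, luminescence.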

[5] = biological target: Vitamin D3 receptor (Homo sapiens) (UniProt P11473); test: qHTS assay to identify small molecule agonists of the vitamin D receptor (VDR) signaling pathway (AID 743222; calls by dose curve; note: % is set by controls: 0 for no effect and ±100 for the full control effect)
Chain of Vitamin D3 receptor (Homo sapiens) (P11473 whole entry, looked up): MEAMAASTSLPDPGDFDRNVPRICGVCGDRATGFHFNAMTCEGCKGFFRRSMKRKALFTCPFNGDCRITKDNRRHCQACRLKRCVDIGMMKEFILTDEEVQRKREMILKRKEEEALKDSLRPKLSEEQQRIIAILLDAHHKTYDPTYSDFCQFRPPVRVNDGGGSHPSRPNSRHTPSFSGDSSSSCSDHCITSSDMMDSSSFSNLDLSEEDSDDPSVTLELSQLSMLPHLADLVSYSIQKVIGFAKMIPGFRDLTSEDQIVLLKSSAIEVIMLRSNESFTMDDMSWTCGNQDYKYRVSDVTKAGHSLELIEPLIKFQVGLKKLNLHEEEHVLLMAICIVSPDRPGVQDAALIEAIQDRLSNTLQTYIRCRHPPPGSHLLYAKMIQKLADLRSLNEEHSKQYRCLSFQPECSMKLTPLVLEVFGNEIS
Method in brief: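 Agonist activity measured in VDR-bla reporter cells. Exposure 16 h, 37C, 5% CO2; detection by B/G FRET substrate, 2 h RT.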

[6] = qHTS assay to identify small molecule agonists of the vitamin D receptor (VDR) signaling pathway - cell viability counter screen (AID 743224); note: series mostly up to about 63 µM; % is set by controls: 0 for no effect and ±100 for the full control effect; nearly all actives have a fitted effect of over 50% in size
Method in brief: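 VDR-bla cell line, quantitative HTS format; 16 h compound incubation (37C, 5% CO2); ATP-based CellTiter-Glo luminescence measured in the reporter assay wells.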

[7] = qHTS assay to identify small molecule antagonists of the vitamin D receptor (VDR) signaling pathway - cell viability counter screen (AID 743225); note: % is set by controls: 0 for no effect and ±100 for the full control effect; nearly all actives have a fitted effect of over 50% in size
Method in brief: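 VDR-UAS-bla HEK 293T cells were plated and incubated 4 h at 37C, then dosed with compound plus 3 nM (final) 1-alpha,25-dihydroxyvitamin D3 for 16 h. After the 2 h beta-lactamase read, viability in the same wells was read as CellTiter-Glo luminescence after 30 min at room temperature.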

[8] = qHTS assay to identify small molecule agonists of the NFkB signaling pathway - cell viability counter screen (AID 1159515; calls by dose curve; note: series mostly up to about 61 µM; % is set by controls: 0 for no effect and ±100 for the full control effect; nearly all actives have a fitted effect of over 55% in size)
Method in brief: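 Viability in NFkB-bla ME-180 cells was measured by CellTiter-Glo luminescence, 30 min room temperature, in wells already treated 5 hr with compounds and read for reporter FRET.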

[9] = qHTS assay to identify small molecule agonists of the endoplasmic reticulum stress response signaling pathway (AID 1159516; active = well fitted activation curve with a large enough effect in the signal ratio in the repeat runs, not every such curve was filed as active; the % refers to the signal ratio; note: % is set by controls: 0 for no effect and ±100 for the full control effect)
Method in brief: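 ER stress element reporter (bla) in HeLa. 1,500 cells/well, overnight attachment; 5 hr compound; 2 hr RT substrate; dual-emission fluorescence.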

[10] = qHTS assay to identify small molecule agonists of the endoplasmic reticulum stress response signaling pathway - cell viability counter screen (AID 1159517; calls by dose curve;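 note: HeLa cells carrying an ER stress response element beta-lactamase reporter; series mostly up to about 61 µM; % is set by controls: 0 for no effect and ±100 for the full control effect; nearly all actives have a fitted effect of over 50% in size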)
Method in brief: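 Counter-screen wells were identical to the reporter wells. Cells were plated at 1,500 per well and dosed for 5 hr, then read for luminescence 30 min after CellTiter-Glo addition.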

[11] = qHTS assay to identify small molecule antagonists of the retinoid-related orphan receptor gamma (ROR-gamma) signaling pathway - cell viability counter screen (AID 1159520)
Method in brief: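 Tet-on ROR gamma CHO cells were given compounds for 2 hr, then doxycycline hyclate at 1 uM final, and incubated 16 hr at 37 C. Viability was measured as ATP content by CellTiter-Glo luminescence.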

[12] = biological target: Nuclear receptor ROR-gamma (Homo sapiens) (UniProt P51449); test: qHTS assay to identify small molecule antagonists of the retinoid-related orphan receptor gamma (ROR-gamma) signaling pathway (AID 1159521)
Method in brief: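 Tet-on ROR-gamma CHO cells with ROR response element-luciferase reporter; compounds added 2 hr before 1 uM doxycycline induction, then 16 hr at 37 C. Antagonism scored as decreased ONE-Glo luminescence.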

[13] = qHTS assay to identify small molecule agonists of the AP-1 signaling pathway (AID 1159526; calls by dose curve; note: % is set by controls: 0 for no effect and ±100 for the full control effect)
[14] = biological target: Bile acid receptor (Homo sapiens) (UniProt Q96RI1); test: qHTS assay to identify small molecule antagonists of the farnesoid-X-receptor (FXR) signaling pathway (AID 743217; active = well fitted inhibition curve with a large enough effect in the signal ratio in the repeat runs, not every such curve was filed as active; the % refers to the signal ratio; note: % is set by controls: 0 for no effect and ±100 for the full control effect)
Chain of Bile acid receptor (Homo sapiens) (Q96RI1 whole entry, looked up): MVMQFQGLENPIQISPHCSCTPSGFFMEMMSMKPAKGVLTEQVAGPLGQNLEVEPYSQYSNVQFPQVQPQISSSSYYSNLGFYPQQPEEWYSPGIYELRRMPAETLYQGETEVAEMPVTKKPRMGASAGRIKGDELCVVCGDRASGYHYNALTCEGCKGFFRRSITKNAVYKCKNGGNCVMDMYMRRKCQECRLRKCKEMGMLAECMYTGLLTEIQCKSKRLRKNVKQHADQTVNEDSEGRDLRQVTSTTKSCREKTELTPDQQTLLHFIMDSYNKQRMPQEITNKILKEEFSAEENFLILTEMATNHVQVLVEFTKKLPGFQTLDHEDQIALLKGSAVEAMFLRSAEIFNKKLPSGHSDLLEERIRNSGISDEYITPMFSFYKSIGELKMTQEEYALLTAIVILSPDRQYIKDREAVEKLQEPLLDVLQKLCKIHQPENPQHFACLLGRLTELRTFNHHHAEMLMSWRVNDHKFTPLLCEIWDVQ
Method in brief: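 Beta-lactamase reporter under UAS control in HEK 293T cells; compound exposure 16 h at 37 °C in the presence of chenodeoxycholic acid (50 uM final); signal from B/G FRET substrate after 2 h at room temperature.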

[15] = biological target: Bile acid receptor (Homo sapiens) (UniProt Q96RI1); test: qHTS assay to identify small molecule agonists of the farnesoid-X-receptor (FXR) signaling pathway (AID 743220; active = well fitted activation curve with a large enough effect in the signal ratio in the repeat runs, not every such curve was filed as active; the % refers to the signal ratio; note: % is set by controls: 0 for no effect and ±100 for the full control effect)
Method in brief: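 Beta-lactamase reporter under UAS control in GeneBLAzer FXR HEK 293T cells (5000/well) measured with LiveBLAzer FRET substrate after 2 h at room temperature. Compound exposure lasted 16 h at 37C.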

[16] = qHTS assay to identify small molecule antagonists of the farnesoid-X-receptor (FXR) signaling pathway - cell viability counter screen (AID 743221; active = well fitted cell-killing curve with a large enough effect in the repeat runs, not every such curve was filed as active)
Method in brief: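 GeneBLAzer FXR-UAS-bla HEK 293T cells, compound plus chenodeoxycholic acid (50 uM final), 16 h at 37 C. CellTiter-Glo added to the same wells after the beta-lactamase read; luminescence read after 30 min at room temperature as viability.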

[17] = biological target: Vitamin D3 receptor (Homo sapiens) (UniProt P11473); test: qHTS assay to identify small molecule antagonists of the vitamin D receptor (VDR) signaling pathway (AID 743223; active = well fitted inhibition curve with a large enough effect in the signal ratio in the repeat runs, not every such curve was filed as active; the % refers to the signal ratio; note: % is set by controls: 0 for no effect and ±100 for the full control effect)
Method in brief: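 VDR-bla cells were treated with compound plus 3 nM final 1alpha,25-dihydroxyvitamin D3 for 16 h at 37C. Beta-lactamase reporter read by B/G FRET substrate fluorescence after 2 h at room temperature. qHTS format.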

[18] = qHTS assay to identify small molecule agonists of the AP-1 signaling pathway - cell viability counter screen (AID 1159525; calls by dose curve; note: nearly all actives have a fitted effect of over 55% in size)
Method in brief: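 AP-1-bla ME-180 cells in Opti-MEM with 0.5% dialyzed FBS, compound exposure 5 h at 37 C in 15-point titration. Viability read in the same wells as ATP content by CellTiter-Glo luminescence, normalised to tetra-n-octylammonium bromide and DMSO controls.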

[19] = biological target: Peroxisome proliferator-activated receptor delta (Homo sapiens) (UniProt Q03181); test: qHTS assay to identify small molecule antagonists of the peroxisome proliferator-activated receptor delta (PPARd) signaling pathway (AID 743215; active = well fitted inhibition curve with a large enough effect in the signal ratio in the repeat runs, not every such curve was filed as active; the % refers to the signal ratio)
Method in brief: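 Antagonist-mode beta-lactamase reporter screen: HEK293H cells with UAS-bla under PPARd control, stimulated by 300 nM L165041 (final) alongside test compound for 17 h at 37 C, then FRET fluorescence after 2 h substrate incubation.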

O=C(O)CN(CCN(CC(=O)O)CC(=O)O)CCN(CC(=O)O)CC(=O)O
inactive: Potency [1] | outcome [2] | Potency [3] | Potency [4] | outcome [5] | Potency [6] | Potency [7] | outcome [8] | outcome [9] | outcome [10] | activity, negative = cytotoxicity [11] 4.04% [at 19 µM] | activity change, negative = inhibition [12] -6.39% [at 19 µM] | activation [13] -0.136% [at 15.8 µM]

CCc1nnc(NS(=O)(=O)c2ccc(N)cc2)s1
inactive: Potency [1] | Potency [3] | outcome [14] | Potency [4] | outcome [15] | outcome [16] | outcome [5] | outcome [17] | Potency [6] | Potency [7] | outcome [8] | outcome [9] | outcome [10] | Potency [11] | outcome [18] | Potency [13]

CCN(CC)C(=O)N(CC)CC
inactive: Potency [1] | outcome [2] | Potency [3] | outcome [19] | outcome [14] | outcome [15] | outcome [16] | outcome [5] | outcome [17] | Potency [6] | Potency [7] | outcome [8] | outcome [9] | outcome [10] | Potency [11] | outcome [18] | Potency [13]

O=C1CCCCC1C1CCCCC1 (stereo unspecified)
inactive: Potency [1] | outcome [2] | Potency [3] | outcome [19] | Potency [4] | outcome [17] | Potency [6] | Potency [7] | outcome [8] | outcome [9] | outcome [10] | Potency [11] | Potency [12] | Potency [13]

CCOc1ccc(NC(N)=O)cc1
inactive: Potency [1] | outcome [14] | Potency [4] | outcome [15] | outcome [16] | outcome [5] | Potency [6] | Potency [7] | outcome [8] | outcome [10] | Potency [11] | outcome [18] | Potency [13]

O=c1oc2c(O)c(O)cc3c(=O)oc4c(O)c(O)cc1c4c23
inactive: Potency [1] | Potency [3] | Potency [4] | outcome [15] | outcome [16] | outcome [17] | Potency [6] | Potency [7] | outcome [8] | outcome [10] | activity, negative = cytotoxicity [11] 0.685% [at 19 µM] | viability change, negative = cytotoxic [18] 7.4% [at 15.8 µM] | activation [13] 21.4% [at 15.8 µM]

C1CSCCS1
inactive: Potency [1] | outcome [2] | Potency [3] | outcome [19] | Potency [4] | outcome [16] | outcome [5] | Potency [6] | outcome [8] | outcome [9] | outcome [10] | Potency [11] | outcome [18] | Potency [13]

CC(C)(C)c1cccc(O)c1
inactive: Potency [1] | outcome [2] | Potency [3] | outcome [19] | Potency [4] | outcome [16] | outcome [17] | Potency [6] | Potency [7] | outcome [8] | outcome [9] | outcome [10] | Potency [11] | outcome [18] | Potency [13]

O=C1CCCc2ccccc21
inactive: Potency [1] | outcome [2] | Potency [3] | outcome [19] | Potency [4] | outcome [16] | outcome [5] | outcome [17] | Potency [6] | Potency [7] | outcome [8] | outcome [9] | outcome [10] | Potency [11] | outcome [18] | Potency [13]
